Active and inactive are the calls of the source. Rule for the calls: active = hit-call score of the fitted dose curve at least 0.9, where 1 is the maximum; inactive = score below 0.9.

Common to all, as to conditions: mRNA level, 48 h; actives raise or lower the signal
Read-out in assay [1]: Nuclear factor NF-kappa-B p105 subunit (Homo sapiens) (UniProt P19838)
In words: LTEA_HepaRG_NFKB1: Life Technologies and Expression Analysis (LTEA) Assay for Nuclear Factor Kappa B Subunit 1 (NFKB1) using HepaRG (AID 2283521).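 For outcome: TaqMan qRT-PCR transcript normalised to ACTB GAPDH and POLR2A housekeeping genes.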 Put shortly:
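Human HepaRG cells receive eight half-log concentrations, highest 100 uM, for 48 h. NFKB1 expression is then quantified by qRT-PCR and analysed for up- or down-regulation relative to 0.5% DMSO vehicle.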

Read-out in assay [2]: Phosphatase and tensin (PTEN), PTEN (gene 5728)
In words: LTEA_HepaRG_PTEN: Life Technologies and Expression Analysis (LTEA) Assay for Phosphatase and tensin (PTEN) using HepaRG (AID 2283523). In a few lines: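 HepaRG cells, 48 h after plating, exposed in duplicate for 48 h in serum-free induction medium to 8 half-log concentrations up to 100 uM (0.5% DMSO). PTEN mRNA by qRT-PCR, normalized to ACTB, GAPDH, POLR2A; bidirectional fit versus DMSO.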

Read-out in assay [3]: solute carrier (SLC22A1), SLC22A1 (gene 6580)
In words: LTEA_HepaRG_SLC22A1: Life Technologies and Expression Analysis (LTEA) Assay for solute carrier (SLC22A1) using HepaRG (AID 2283524). Put shortly:
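Differentiated human HepaRG cells in serum-free induction medium, exposed 48 h in duplicate to 8-point half-log series from 100 µM top in 0.5% DMSO. SLC22A1 mRNA by TaqMan qRT-PCR normalized to ACTB, GAPDH, POLR2A; bidirectional fit versus DMSO.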

Read-out in assay [4]: Pyruvate Dehydrogenase Kinase 4 (PDK4), PDK4 (gene 5166)
In words: LTEA_HepaRG_PDK4: Life Technologies and Expression Analysis (LTEA) Assay for Pyruvate Dehydrogenase Kinase 4 (PDK4) using HepaRG (AID 2283525). In a few lines: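 HepaRG cells plated 48 h, then switched to serum-free induction medium and exposed in duplicate for 48 h to 8 half-log concentrations from 100 uM in 0.5% DMSO. PDK4 mRNA measured by qRT-PCR, normalized to ACTB, GAPDH and POLR2A; bidirectional fit versus DMSO.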

Read-out in assay [5]: NAD(P)H dehydrogenase [quinone] 1 (NQO1), NQO1 (gene 1728)
In words: LTEA_HepaRG_NQO1: Life Technologies and Expression Analysis (LTEA) Assay for NAD(P)H dehydrogenase [quinone] 1 (NQO1) using HepaRG (AID 2283526). In a few lines:
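Human HepaRG hepatic cells received chemicals for 48 h in serum-free induction medium with 0.5% DMSO, up to 100 uM. Expression was assessed by TaqMan qRT-PCR against housekeeping controls and fitted bidirectionally against DMSO.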

Read-out in assay [6]: Nuclear factor erythroid 2-related factor 2 (Homo sapiens) (UniProt Q16236)
In words: LTEA_HepaRG_NFE2L2: Life Technologies and Expression Analysis (LTEA) Assay for Nuclear factor erythroid 2-related factor 2 (NFE2L2) Transcription Factor using HepaRG (AID 2283527).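 For outcome: TaqMan qRT-PCR transcript level normalised to ACTB GAPDH and POLR2A housekeeping genes.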 Put shortly: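 Differentiated human HepaRG cells, serum-free induction medium, exposed 48 h in duplicate to eight half-log concentrations up to 100 uM in 0.5% DMSO. NFE2L2 mRNA by Fluidigm TaqMan qRT-PCR, normalised to ACTB, GAPDH, POLR2A; bidirectional change versus DMSO.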

Read-out in assay [7]: succinate dehydrogenase complex iron sulfur subunit B (SDHB), SDHB (gene 6390)
In words: LTEA_HepaRG_SDHB: Life Technologies and Expression Analysis (LTEA) Assay for succinate dehydrogenase complex iron sulfur subunit B (SDHB) using HepaRG (AID 2283528). Put shortly: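 A human HepaRG culture in serum-free induction medium received test chemicals for 48 h over an eight-point range capped at 100 uM. SDHB expression change was quantified by qRT-PCR.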

Read-out in assay [8]: Signal transducer and activator of transcription 3 (Homo sapiens) (UniProt P40763)
In words: LTEA_HepaRG_STAT3: Life Technologies and Expression Analysis (LTEA) Assay for Signal transducer and activator of transcription (STAT3) using HepaRG (AID 2283529). In a few lines:
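Differentiated HepaRG cells, serum-free induction medium, dosed 48 h in duplicate, 8 half-log concentrations from 100 uM in 0.5% DMSO. STAT3 mRNA by qRT-PCR, normalised to ACTB, GAPDH, POLR2A; bidirectional fit versus DMSO.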

Read-out in assay [9]: solute carrier (SLCO1B1), SLCO1B1 (gene 10599)
In words: LTEA_HepaRG_SLCO1B1: Life Technologies and Expression Analysis (LTEA) Assay for solute carrier (SLCO1B1) using HepaRG (AID 2283530). In a few lines:
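Gain or loss of SLCO1B1 mRNA is fitted against the 0.5% DMSO vehicle in human HepaRG liver cells treated 48 h at up to 100 uM in half-log steps. Expression comes from qRT-PCR normalized to endogenous controls.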

Read-out in assay [10]: sulfotransferase 2A1 (SULT2A1), SULT2A1 (gene 6822)
Nature of the assay: LTEA_HepaRG_SULT2A1: Life Technologies and Expression Analysis (LTEA) Assay for sulfotransferase 2A1 (SULT2A1) using HepaRG (AID 2283531). In a few lines:
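Cells were plated and cultured 48 h, switched to serum-free induction medium, then dosed in duplicate for 48 h (8 concentrations, max 100 uM). RNA was isolated and SULT2A1 expression measured by qRT-PCR; gain or loss of signal fitted relative to DMSO.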

Read-out in assay [11]: Transforming Growth Factor (TGFA), TGFA (gene 7039)
In words: LTEA_HepaRG_TGFA: Life Technologies and Expression Analysis (LTEA) Assay for Transforming Growth Factor (TGFA) using HepaRG (AID 2283532). In a few lines: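 Differentiated HepaRG cells exposed 48 hours in serum-free induction medium, 0.5% DMSO vehicle, 8-point half-log series from 100 uM, in duplicate. TGFA mRNA by TaqMan qRT-PCR, normalised to ACTB, GAPDH, POLR2A; bidirectional fit versus DMSO.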

Read-out in assay [12]: Transforming Growth Factor (TGFB1), TGFB1 (gene 7040)
Nature of the assay: LTEA_HepaRG_TGFB1: Life Technologies and Expression Analysis (LTEA) Assay for Transforming Growth Factor (TGFB1) Transporter using HepaRG (AID 2283533). Put shortly:
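Expression change of TGFB1 in human HepaRG cells is measured after a 48 h chemical exposure, up to 100 uM in 0.5% DMSO vehicle. Curves are fitted in both directions relative to the DMSO baseline.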

Read-out in another assay: TIMP1, TIMP1 (gene 7076)
Nature of the assay: LTEA_HepaRG_TIMP1: Life Technologies and Expression Analysis (LTEA) Assay for TIMP1 using HepaRG (AID 2283534).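 For outcome: TaqMan qRT-PCR signal normalized to ACTB GAPDH and POLR2A housekeeping genes.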 Put shortly:
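We dosed human liver HepaRG cultures for 48 hours with up to 100 uM test chemical and measured TIMP1 expression by qRT-PCR. Activity in either direction is fitted relative to the 0.5% DMSO vehicle.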

Read-out in assay [13]: Tumor necrosis factor receptor 1 (TNFRSF1A), TNFRSF1A (gene 7132)
Nature of the assay: LTEA_HepaRG_TNFRSF1A: Life Technologies and Expression Analysis (LTEA) Assay for Tumor necrosis factor receptor 1 (TNFRSF1A) using HepaRG (AID 2283535). In a few lines:
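Expression of TNFRSF1A in human HepaRG liver cells was measured by qRT-PCR 48 h after chemical dosing (maximum 100 uM). Bidirectional curve fitting used 0.5% DMSO as baseline.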

Read-out in assay [14]: Thyroid Hormone Responsive (THRSP), THRSP (gene 7069)
In words: LTEA_HepaRG_THRSP: Life Technologies and Expression Analysis (LTEA) Assay for Thyroid Hormone Responsive (THRSP) using HepaRG (AID 2283536). Put shortly:
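Differentiated HepaRG cells treated 48 h in serum-free induction medium with 8 half-log concentrations up to 100 uM (0.5% DMSO), duplicates. THRSP mRNA by TaqMan qRT-PCR normalised to ACTB, GAPDH, POLR2A; bidirectional fit versus DMSO.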

Read-out in assay [15]: UDP glucuronosyltransferase (UGT1A1), UGT1A1 (gene 54658)
Nature of the assay: LTEA_HepaRG_UGT1A1: Life Technologies and Expression Analysis (LTEA) Assay for UDP glucuronosyltransferase (UGT1A1) using HepaRG (AID 2283538). Put shortly: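 Human liver HepaRG cultures receive test chemical for 48 h, up to 100 uM in 0.5% DMSO, with phenobarbital induction controls. UGT1A1 mRNA is measured by qRT-PCR and normalized to ACTB, GAPDH and POLR2A.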

Read-out in assay [16]: UDP glucuronosyltransferase (UGT1A6), UGT1A6 (gene 54578)
In words: LTEA_HepaRG_UGT1A6: Life Technologies and Expression Analysis (LTEA) Assay for UDP glucuronosyltransferase (UGT1A6) using HepaRG (AID 2283539). Put shortly: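 Endpoint is UGT1A6 transcript induction or loss in a human liver cell line, quantified by TaqMan qRT-PCR 48 h after dosing. Concentrations ran from 100 uM downward in half-log steps in 0.5% DMSO; activity was fitted in both directions versus vehicle.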

Read-out in assay [17]: X-box binding protein 1 (XBP1), XBP1 (gene 7494)
In words: LTEA_HepaRG_XBP1: Life Technologies and Expression Analysis (LTEA) Assay for X-box binding protein 1 (XBP1) using HepaRG (AID 2283540). Put shortly: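 Human HepaRG monolayers receive test chemical for 48 h across an eight-point half-log series starting at 100 uM. XBP1 mRNA gain or loss is scored against DMSO by qRT-PCR.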

Read-out in assay [18]: Protein phosphatase 2A (PPP2R4), PTPA (gene 5524)
Nature of the assay: LTEA_HepaRG_PPP2R4: Life Technologies and Expression Analysis (LTEA) Assay for Protein phosphatase 2A (PPP2R4) using HepaRG (AID 2283522). In a few lines: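 Gene-expression endpoint in HepaRG hepatic cells: 48 h treatment across eight half-log concentrations up to 100 uM in 0.5% DMSO. PPP2R4 mRNA by qRT-PCR, normalized to three endogenous control genes.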

Chain of Nuclear factor erythroid 2-related factor 2 (Homo sapiens) (Q16236 whole entry, looked up): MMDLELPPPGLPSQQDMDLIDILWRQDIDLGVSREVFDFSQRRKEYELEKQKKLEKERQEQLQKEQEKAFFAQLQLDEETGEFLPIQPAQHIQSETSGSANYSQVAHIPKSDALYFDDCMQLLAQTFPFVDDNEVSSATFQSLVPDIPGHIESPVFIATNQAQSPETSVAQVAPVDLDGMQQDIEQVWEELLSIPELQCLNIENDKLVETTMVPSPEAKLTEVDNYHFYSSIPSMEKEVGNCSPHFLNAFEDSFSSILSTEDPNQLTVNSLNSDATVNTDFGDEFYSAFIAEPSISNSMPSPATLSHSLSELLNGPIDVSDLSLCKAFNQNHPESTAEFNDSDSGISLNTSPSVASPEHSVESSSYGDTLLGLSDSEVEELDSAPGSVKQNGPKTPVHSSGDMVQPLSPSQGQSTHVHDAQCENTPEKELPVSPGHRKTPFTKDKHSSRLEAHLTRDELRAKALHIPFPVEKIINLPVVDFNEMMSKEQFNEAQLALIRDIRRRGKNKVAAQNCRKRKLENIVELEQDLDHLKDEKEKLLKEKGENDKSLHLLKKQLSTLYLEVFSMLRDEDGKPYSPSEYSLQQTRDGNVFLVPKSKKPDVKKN
Chain of Signal transducer and activator of transcription 3 (Homo sapiens) (P40763 whole entry, looked up): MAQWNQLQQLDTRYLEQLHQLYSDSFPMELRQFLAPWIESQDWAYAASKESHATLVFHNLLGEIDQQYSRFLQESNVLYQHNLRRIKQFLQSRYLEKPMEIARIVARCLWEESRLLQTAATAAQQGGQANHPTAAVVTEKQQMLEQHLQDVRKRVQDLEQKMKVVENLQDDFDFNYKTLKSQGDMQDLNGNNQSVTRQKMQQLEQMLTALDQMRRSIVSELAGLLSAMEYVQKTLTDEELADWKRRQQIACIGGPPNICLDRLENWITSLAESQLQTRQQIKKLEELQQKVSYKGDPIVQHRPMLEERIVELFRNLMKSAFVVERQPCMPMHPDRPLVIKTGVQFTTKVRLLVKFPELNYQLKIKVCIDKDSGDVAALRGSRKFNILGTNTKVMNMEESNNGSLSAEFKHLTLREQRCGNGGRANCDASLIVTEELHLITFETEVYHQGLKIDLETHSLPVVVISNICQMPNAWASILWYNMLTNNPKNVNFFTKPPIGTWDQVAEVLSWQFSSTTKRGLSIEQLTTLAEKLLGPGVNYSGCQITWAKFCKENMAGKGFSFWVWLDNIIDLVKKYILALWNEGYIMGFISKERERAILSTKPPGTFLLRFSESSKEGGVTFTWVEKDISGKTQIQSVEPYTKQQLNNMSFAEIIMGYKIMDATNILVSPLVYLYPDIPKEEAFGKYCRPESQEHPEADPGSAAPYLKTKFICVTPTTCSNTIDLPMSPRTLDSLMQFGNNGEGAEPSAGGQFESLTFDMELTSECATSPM
Chain of Nuclear factor NF-kappa-B p105 subunit (Homo sapiens) (P19838 whole entry, looked up): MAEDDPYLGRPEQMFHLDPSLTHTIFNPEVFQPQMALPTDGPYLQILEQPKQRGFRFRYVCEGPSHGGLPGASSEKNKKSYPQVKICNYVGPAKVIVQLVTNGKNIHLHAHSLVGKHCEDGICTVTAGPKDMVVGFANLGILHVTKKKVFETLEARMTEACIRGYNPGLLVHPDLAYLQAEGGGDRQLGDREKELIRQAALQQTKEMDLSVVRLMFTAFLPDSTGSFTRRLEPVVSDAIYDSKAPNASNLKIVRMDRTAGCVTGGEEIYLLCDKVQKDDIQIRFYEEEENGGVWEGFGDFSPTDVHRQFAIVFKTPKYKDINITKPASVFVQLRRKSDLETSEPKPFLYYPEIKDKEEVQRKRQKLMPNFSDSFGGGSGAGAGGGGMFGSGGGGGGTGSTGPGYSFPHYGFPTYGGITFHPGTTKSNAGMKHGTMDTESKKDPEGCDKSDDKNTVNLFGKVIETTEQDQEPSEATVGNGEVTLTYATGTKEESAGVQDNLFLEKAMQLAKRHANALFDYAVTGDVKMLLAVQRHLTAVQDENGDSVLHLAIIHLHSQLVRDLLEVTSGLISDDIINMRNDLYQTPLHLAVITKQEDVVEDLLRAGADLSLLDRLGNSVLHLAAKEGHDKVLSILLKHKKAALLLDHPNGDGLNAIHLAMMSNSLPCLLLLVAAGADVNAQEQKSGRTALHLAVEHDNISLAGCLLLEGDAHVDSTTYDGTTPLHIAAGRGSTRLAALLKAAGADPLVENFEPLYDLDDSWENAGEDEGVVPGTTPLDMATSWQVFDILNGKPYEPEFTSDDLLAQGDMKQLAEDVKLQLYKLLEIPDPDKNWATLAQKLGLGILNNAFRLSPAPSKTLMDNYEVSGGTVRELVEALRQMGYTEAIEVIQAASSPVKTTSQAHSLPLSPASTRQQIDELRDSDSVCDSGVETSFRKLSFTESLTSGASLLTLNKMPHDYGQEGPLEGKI

As for `Oc1cccc(O)c1`, the outcome in [1], in assay [2], in [3], in [4], in assay [5] and in assay [6] was inactive. Also, the result in [7], in [8], in [9], in [10], in [11] and in assay [12] was inactive. The outcome with TIMP1, TIMP1 (gene 7076) was “inactive”; in assay [13], “inactive”; in assay [14], “inactive”; in assay [15], “inactive”; in assay [16], “inactive”; in assay [17], “inactive”.
Usually AC50 stands for the concentration giving half of the maximal activity seen. For the molecule `CC#C[C@]1(O)CC[C@H]2[C@@H]3CCC4=CC(=O)CCC4=C3[C@@H](c3ccc(N(C)C)cc3)C[C@@]21C`, the AC50 was 50 µM (active) in [1]; 13.8 µM (active) in assay [18]; 25.2 µM (active) in [3]; 0.504 µM (active) in [4]; 50 µM (active) in assay [6]; 26.2 µM (active) in [7]. The AC50 is 84.2 µM (active) in assay [9]; 57.4 µM (active) in assay [10]; 3.49 µM (active) in assay [12]; 83.9 µM (active) with TIMP1, TIMP1 (gene 7076); 11.3 µM (active) in [14]; 77.2 µM (active) in [15]. The concentration at half-maximal activity (AC50) in [16] was 79.8 µM (active); in assay [17], 53.4 µM (active). The molecule was classed as inactive in assay [2], in assay [5], in assay [8] and in assay [13].
With `CCCOc1sc(C(=O)N2CCC(c3cc(CN)ccc3F)CC2)c(C)c1Br`, the molecule was called inactive in [1], in assay [18], in assay [2], in assay [3], in assay [4] and in assay [5]. The result in assay [6], in assay [7], in assay [8], in assay [9], in assay [10] and in assay [11] was inactive. Further, the outcome in assay [12] was “inactive”; in the assay with TIMP1, TIMP1 (gene 7076), “inactive”; in assay [13] it was “inactive”; in assay [14] it was “inactive”; in assay [15] it was “inactive”; in assay [16] it was “inactive”. For the same molecule, the outcome in assay [17] was inactive.

Values taken from PubChem BioAssay (EPA / NIEHS).
